{"source": "PubChem BioAssay AID1445", "about": "(SRMLSC, 2008)", "note": "The whole screen tested about 220,000 compounds, of which about 910 (0.41%) were called active.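 How the source made its calls: active means primary inhibition above the hit cutoff, then over 50% inhibition at one or more dose response concentrations (cut at about 23% in these data, passing the limit was not always enough); inconclusive means conflicting primary data, or primary hits not chosen for dose response; inactive means low primary inhibition, or under 50% at every dose.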 Shown is part of a subset that was picked to be rich in actives. Results with a measured potency or affinity are listed apart.", "data": [{"target": "Aminopeptidase N (Plasmodium falciparum (isolate 3D7)) (UniProt O96935)", "sequence (O96935 whole entry, looked up)": "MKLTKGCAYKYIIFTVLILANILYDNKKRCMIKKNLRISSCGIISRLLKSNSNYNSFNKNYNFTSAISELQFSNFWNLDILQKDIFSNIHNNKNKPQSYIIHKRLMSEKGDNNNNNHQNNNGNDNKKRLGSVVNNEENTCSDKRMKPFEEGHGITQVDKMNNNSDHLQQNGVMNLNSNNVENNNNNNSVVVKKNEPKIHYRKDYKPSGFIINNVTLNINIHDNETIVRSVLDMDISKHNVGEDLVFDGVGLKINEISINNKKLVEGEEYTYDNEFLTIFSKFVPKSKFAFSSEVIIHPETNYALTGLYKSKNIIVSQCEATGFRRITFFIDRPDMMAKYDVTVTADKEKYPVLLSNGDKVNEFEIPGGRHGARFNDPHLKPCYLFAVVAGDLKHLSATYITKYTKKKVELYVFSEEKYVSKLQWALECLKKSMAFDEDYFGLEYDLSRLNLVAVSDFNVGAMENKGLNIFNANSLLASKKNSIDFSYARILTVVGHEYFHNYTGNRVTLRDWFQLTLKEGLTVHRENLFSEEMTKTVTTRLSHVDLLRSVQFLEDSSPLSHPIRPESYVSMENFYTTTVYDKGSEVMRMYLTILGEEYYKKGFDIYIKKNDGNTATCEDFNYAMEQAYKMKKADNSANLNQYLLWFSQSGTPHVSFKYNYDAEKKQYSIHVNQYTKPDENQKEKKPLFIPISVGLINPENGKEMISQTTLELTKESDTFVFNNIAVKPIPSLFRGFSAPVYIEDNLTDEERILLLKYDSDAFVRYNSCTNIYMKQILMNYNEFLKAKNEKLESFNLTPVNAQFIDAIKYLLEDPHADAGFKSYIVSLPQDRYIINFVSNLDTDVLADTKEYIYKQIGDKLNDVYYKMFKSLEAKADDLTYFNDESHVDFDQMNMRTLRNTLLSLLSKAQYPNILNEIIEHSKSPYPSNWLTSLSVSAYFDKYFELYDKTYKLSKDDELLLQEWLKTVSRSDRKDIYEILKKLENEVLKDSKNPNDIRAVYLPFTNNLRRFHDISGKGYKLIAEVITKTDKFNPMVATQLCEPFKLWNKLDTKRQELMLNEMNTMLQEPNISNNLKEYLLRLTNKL", "assay": "P. falciparum M1AAP inhibitors, biochemical, fluorogenic H-Leu-NHMec substrate, 1536-well (AID 1445);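 further: plate controls were DMSO full reaction for no effect and no enzyme background for full effect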", "details": "recombinant M1AAP, H-Leu-NHMec fluorogenic kinetic assay; at 30 µM, hits give high values unless noted", "values": [{"smiles": "O=C(NCc1ccccc1Cl)C1CCCN(S(=O)(=O)c2cnc[nH]2)C1", "note": "(configuration not stated)", "inhibition": "4.7% (inactive)"}, {"smiles": "COCCNC(=O)COc1ccccc1Cl", "inhibition": "17.4% (inactive)"}, {"smiles": "c1ccc(C2=Nn3c(nnc3-c3ccco3)SC2)cc1", "inhibition": "7.07% (inactive)"}, {"smiles": "CCSC1=NSC2=NC(=O)/C(=C\\c3coc4ccccc4c3=O)C(=N)N12", "inhibition": "19.9% (inactive)"}, {"smiles": "C/C(N)=C(/C#N)C(=O)COC(=O)Cc1coc2cc(C)ccc12", "inhibition": "4.44% (inactive)"}, {"smiles": "O=C1c2ccccc2C(=O)N1c1ccc(-c2nc3ccccc3o2)cc1", "inhibition": "-1.24% (inactive)"}, {"smiles": "Cn1cnnc1SC1CCCCC1NS(=O)(=O)c1ccccc1", "note": "(configuration not stated)", "inhibition": "-1.9% (inactive)"}, {"smiles": "Cc1ccc(NC(=S)C2=C(O)c3sccc3N(C)S2(=O)=O)cc1", "inhibition": "25.2% (active)"}, {"smiles": "O=C(Oc1c(Cl)cc(Cl)c2ccccc12)N1CCCC1", "inhibition": "13.6% (inactive)"}, {"smiles": "O=C(NC1CCN(C(=O)NC2CCCCC2)CC1)c1ccco1", "inhibition": "11.5% (inactive)"}, {"smiles": "COc1ccc(OC)c(C2=NOC(C(=O)NCc3ccccn3)C2)c1", "note": "(configuration not stated)", "inhibition": "-2.41% (inactive)"}, {"smiles": "CCOc1cc(NS(=O)(=O)c2ccc(OC)cc2)c(OCC)cc1NC(=O)c1ccco1", "inhibition": "1.99% (inactive)"}, {"smiles": "CCCN(CCC)C1CC(=O)N(Cc2ccccc2)C1=O", "note": "(configuration not stated)", "inhibition": "4.78% (inactive)"}, {"smiles": "Cc1ccc(/C=N/N=C2\\SCC(=O)N2CC2CC2)cc1", "inhibition": "3.09% (inactive)"}, {"smiles": "NC1=C(c2ccc(F)cc2)C(=O)CS1", "inhibition": "-0.25% (inactive)"}, {"smiles": "CC(=O)NC1CCN(CC(=O)Nc2cccc([N+](=O)[O-])c2)CC1", "inhibition": "1.46% (inactive)"}, {"smiles": "CCOC(=O)c1ccccc1NC(=O)c1cn(-c2ccc(C)c(C)c2)c(=O)c2ccccc12", "inhibition": "1.24% (inactive)"}, {"smiles": "Cc1c(CCC(=O)O)c(=O)oc2cc3oc4c(c3cc12)CCCC4", "inhibition": "8.26% (inactive)"}, {"smiles": "C[N+]1(CCCOC(=O)C2(c3ccccc3)CCCC2)CCOCC1", "inhibition": "12.4% (inactive)"}, {"smiles": "CCOc1ccc(-c2cn(-c3cccc(SC)c3)c(=O)[nH]2)cc1", "inhibition": "7.5% (inactive)"}, {"smiles": "CCN(CC)Cc1oc(CO)cc(=O)c1O", "inhibition": "5.8% (inactive)"}, {"smiles": "O=C(NCCn1ccc2ccccc21)c1ccc(S(=O)(=O)N2CCOCC2)cc1", "inhibition": "8.48% (inactive)"}, {"smiles": "CCN(CC)Cc1c(O)ccc2c(-c3ccccc3)cc(=O)oc12", "inhibition": "8.74% (inactive)"}, {"smiles": "COc1ccc(S(=O)(=O)Nc2ccc(O)c3ccccc23)cc1", "inhibition": "5.24% (inactive)"}, {"smiles": "O=C1c2ccccc2C(=O)N1c1nc2nccc(-c3ccccc3)n2n1", "inhibition": "-0.09% (inactive)"}, {"smiles": "Cc1ccc(S(=O)(=O)N(C)C)cc1NC(=O)COC(=O)c1sc2cc(Cl)ccc2c1Cl", "inhibition": "-0.59% (inactive)"}, {"smiles": "COc1ccc(CCNC(=O)COC(=O)c2ccc(N3CCCC3=O)cc2)cc1", "inhibition": "-2.72% (inactive)"}, {"smiles": "O=C(CNC(=S)N(Cc1ccccc1)Cc1cccnc1)NCCc1ccccc1", "inhibition": "-4.94% (inactive)"}, {"smiles": "COc1cccc(/C=C(/C#N)c2ccc(Cl)cc2)c1OCc1cccc(C(=O)O)c1", "inhibition": "13.3% (inactive)"}, {"smiles": "COc1cccc(-n2c(SCC(=O)NC3CCCCC3)nc3n[nH]c(C)c3c2=N)c1", "inhibition": "57.3% (active)"}, {"smiles": "CC(=O)c1ccc(NC(=S)NC(NC(=O)c2ccco2)C(Cl)(Cl)Cl)cc1", "note": "(configuration not stated)", "inhibition": "11.3% (inactive)"}, {"smiles": "O=C(c1cnn2ccccc12)N1CCN(C2CCCCC2)CC1", "inhibition": "26.7% (active)"}, {"smiles": "CCOC(=O)c1sc2nc(C(C)C)c3c(c2c1N)CC(C)(C)OC3", "inhibition": "22.1% (inactive)"}, {"smiles": "CN(C(=O)c1ccccc1NC(=O)C(F)(F)F)c1ccccc1", "inhibition": "4.16% (inactive)"}, {"smiles": "COc1ccccc1NC1=NC(C)(C)N=C(N)N1", "inhibition": "0.34% (inactive)"}, {"smiles": "COC(=O)c1cc(=O)n(Cc2ccc3c(c2)OCO3)c(=Nc2ccccc2)s1", "inhibition": "26.5% (active)"}, {"smiles": "COC(=O)N/N=C/c1cc([N+](=O)[O-])cc(Br)c1O", "inhibition": "19.9% (inactive)"}, {"smiles": "Cc1ccc(C)c(NC(=O)c2ccc3c(c2)N(Cc2ccc(F)cc2)C(=O)CS3=O)c1", "note": "(configuration not stated)", "inhibition": "-7.55% (inactive)"}, {"smiles": "N#C/C(=C\\c1ccccc1OCc1ccc(C(=O)O)cc1)c1ccccc1", "inhibition": "-6.55% (inactive)"}, {"smiles": "COC(=O)c1sccc1NC(=O)CSCCc1ccccn1", "inhibition": "4.36% (inactive)"}, {"smiles": "CSc1ccccc1NC(=O)CN(C)CC(=O)NCc1ccccc1", "inhibition": "-1.28% (inactive)"}, {"smiles": "O=C(C(=O)N1CCN(c2cccc(Cl)c2)CC1)c1c[nH]c2ccccc12", "inhibition": "2.96% (inactive)"}, {"smiles": "O=C(CN1C(=O)S/C(=C\\c2ccccc2)C1=O)NNC(=O)c1ccccc1O", "inhibition": "6.38% (inactive)"}, {"smiles": "O=C(NCc1ccco1)c1nn2c(C(F)(F)F)cc(-c3cccs3)nc2c1Br", "inhibition": "15.8% (inactive)"}, {"smiles": "Cc1cc(Cl)ccc1OCCCC(N)=O", "inhibition": "1.94% (inactive)"}, {"smiles": "COC(=O)Cc1c(C)c2ccc(OC(C)C)cc2oc1=O", "inhibition": "4.34% (inactive)"}, {"smiles": "COc1cc(NC(=O)c2cccs2)c(OC)cc1NC(=O)CCC(=O)Nc1cccc2ncccc12", "inhibition": "16.7% (inactive)"}, {"smiles": "O=c1[nH]ncc(N2CCCCCC2)c1Cl", "inhibition": "5.89% (inactive)"}, {"smiles": "COc1ccc(OC)c(S(=O)(=O)N2CCC(C(=O)NCCc3ccccc3)CC2)c1", "inhibition": "-0.81% (inactive)"}, {"smiles": "COc1cc(/C=N/NC(=O)Cc2c[nH]c3ccccc23)cc(OC)c1OC", "inhibition": "8.03% (inactive)"}, {"smiles": "C=CCOc1ccc2ccccc2c1CNc1ncn[nH]1", "inhibition": "0.63% (inactive)"}, {"smiles": "COc1ccc(/C=N/NC(=O)c2sc(C)nc2C)cc1", "inhibition": "9.79% (inactive)"}, {"smiles": "CN(CCc1ccccn1)C(=O)Nc1ccc(C(C)(C)C)cc1", "inhibition": "2.28% (inactive)"}, {"smiles": "CC(=O)Nc1cc(C(=O)OC(C(=O)c2ccccc2)c2ccccc2)ccc1C", "note": "(configuration not stated)", "inhibition": "2.38% (inactive)"}, {"smiles": "CC(C(=O)c1c[nH]c(C(=O)N=CN(C)C)c1)c1ncc(C(F)(F)F)cc1Cl", "note": "(configuration not stated)", "inhibition": "0.78% (inactive)"}, {"smiles": "CC1CCCCC1NC(=O)C(=O)NCC1CCCO1", "note": "(configuration not stated)", "inhibition": "0.74% (inactive)"}, {"smiles": "O=c1[nH]c2ccc(Br)cc2c(-c2ccccc2)c1N1CCOCC1", "inhibition": "3.65% (inactive)"}, {"smiles": "Fc1ccc(NC(=S)NC23CN4CN(CN(C4)C2)C3)cc1", "inhibition": "6.25% (inactive)"}, {"smiles": "COCc1c(Br)c(C)nc(OCC(=O)N/N=C/c2cc(C)n(-c3ccc([N+](=O)[O-])cc3)c2C)c1C#N", "inhibition": "12% (inactive)"}, {"smiles": "CCn1c(SCC(=O)Nc2ccccc2C)nc2nc3c(cc2c1=O)COC(C)(C)C3", "inhibition": "13.2% (inactive)"}, {"smiles": "O=C(Cc1sc(Nc2ccccc2)nc1-c1ccccc1)NCc1ccccc1", "inhibition": "7.32% (inactive)"}, {"smiles": "COc1ccc(C(=O)Nc2cc(=O)n(C)c(=O)n2C)cc1", "inhibition": "4.18% (inactive)"}, {"smiles": "Cc1[nH]nc2c1C(c1ccc(-c3ccccc3C#N)o1)C(C#N)=C(N)O2", "note": "(configuration not stated)", "inhibition": "23.4% (active)"}, {"smiles": "CCCCN(CCCC)CC(O)CN1C(=O)NC(C)(C)C1=O", "note": "(configuration not stated)", "inhibition": "-3.19% (inactive)"}, {"smiles": "O=C(c1ccco1)N1N=C(c2ccc(Br)cc2)CC1(O)C(F)(F)F", "note": "(configuration not stated)", "inhibition": "-1.14% (inactive)"}, {"smiles": "Cc1ccc(-c2nnn(CC(=O)N(Cc3ccco3)C(C(=O)NC3CCCC3)c3cccs3)n2)o1", "note": "(configuration not stated)", "inhibition": "0.46% (inactive)"}, {"smiles": "O=c1[nH]c2ccc(Cl)cc2c(-c2ccccc2)c1N1CCOCC1", "inhibition": "-3.98% (inactive)"}, {"smiles": "COc1ccc(OCCSc2nnc(CC(=O)Nc3cccc(Cl)c3Cl)n2C)cc1", "inhibition": "23.6% (active)"}, {"smiles": "O=C(O)C(Oc1ccc2c3c(c(=O)oc2c1)CCC3)c1ccccc1", "note": "(configuration not stated)", "inhibition": "24.2% (active)"}, {"smiles": "O=C(O)CCCC(=O)Nc1cc([N+](=O)[O-])ccc1O", "inhibition": "7.33% (inactive)"}, {"smiles": "NC(=O)c1nnsc1Sc1c(C(N)=O)nnn1-c1cccc(N)c1", "inhibition": "4.16% (inactive)"}, {"smiles": "COc1ccc(C2C(C(=O)OCC(=O)Nc3ccc(C)cc3)CCC(=O)N2c2ccc(OC)cc2)cc1", "note": "(configuration not stated)", "inhibition": "23.9% (active)"}, {"smiles": "OC(c1cccs1)c1nccc2ccccc12", "note": "(configuration not stated)", "inhibition": "-3.89% (inactive)"}, {"smiles": "COc1ccc(-c2[nH]c(-c3cccc(OC)c3)nc2SCC(=O)NCc2ccco2)cc1", "inhibition": "25.2% (active)"}, {"smiles": "O=c1oc(-c2ccccc2NS(=O)(=O)c2ccccc2)nc2ccccc12", "inhibition": "9.41% (inactive)"}, {"smiles": "CC(C)c1ccc(C(N)=S)cc1", "inhibition": "4.59% (inactive)"}, {"smiles": "CCc1nnc(NC(=O)C2CCCN(c3nc(C)cc(C)n3)C2)s1", "note": "(configuration not stated)", "inhibition": "3.57% (inactive)"}, {"smiles": "CN(C)c1oc(-c2ccccc2)nc1C#N", "inhibition": "11% (inactive)"}, {"smiles": "CCc1nnc(NC(=O)CN2CCN(C(=O)c3ccccc3)CC2)s1", "inhibition": "5.2% (inactive)"}, {"smiles": "CC(C(=O)Nc1ccc(S(=O)(=O)N2CCCC2)cc1)N1CCN(C(=O)c2ccco2)CC1", "note": "(configuration not stated)", "inhibition": "35.6% (active)"}, {"smiles": "CC(=O)Nc1nc2n(n1)C(c1ccccc1)C=C(c1ccccc1)N2", "note": "(configuration not stated)", "inhibition": "21.9% (inactive)"}, {"smiles": "CCN(CC)S(=O)(=O)c1ccc(-c2nnc(SCC(C)=O)o2)cc1", "inhibition": "26.5% (active)"}, {"smiles": "CCn1cnc2c1c(=O)n(CC(=O)Nc1cc(C)on1)c(=O)n2Cc1ccccc1", "inhibition": "-3% (inactive)"}, {"smiles": "O=S(=O)(Nc1nc2ccccc2nc1Nc1ccc2c(c1)OCO2)c1ccccc1", "inhibition": "33.5% (inactive)"}, {"smiles": "O=C(Nc1ccccn1)c1cccs1", "inhibition": "3.97% (inactive)"}, {"smiles": "CC(C)(C)n1nnnc1C(c1cccs1)N1CCN(Cc2ccc3c(c2)OCO3)CC1", "note": "(configuration not stated)", "inhibition": "3.23% (inactive)"}, {"smiles": "Oc1c(Cl)cc(Cl)c2cccnc12", "inhibition": "-7.26% (inactive)"}, {"smiles": "CCCOc1ccc(C2c3c(oc4ccccc4c3=O)C(=O)N2CCCN2CCOCC2)cc1", "note": "(configuration not stated)", "inhibition": "4.5% (inactive)"}, {"smiles": "O=C(Cc1ccccc1)Nn1c(-c2ccccc2)nc2ccccc2c1=O", "inhibition": "3.49% (inactive)"}, {"smiles": "CCOc1ccc(S(=O)(=O)Nc2cc(Cl)ccc2O)cc1", "inhibition": "24.5% (active)"}, {"smiles": "Cc1ccc(Cl)cc1NC(=O)COC(=O)C1CC1", "inhibition": "-9.09% (inactive)"}, {"smiles": "Cc1cccc(C)c1NC(=O)c1sc(Cl)nc1C", "inhibition": "-2.07% (inactive)"}]}]}
